# Values without a mark were called inactive.
# Experiments:
# Test in all cases: log2 ratio of Biotin-Ahx-Ub-VS probe labelling (fragment/DMSO); higher = less target engagement (more negative = stronger competition), active = hit call of the paper (q ≤ 0.05, log2 ratio ≤ -1)
# Conditions in all cases: compound concentration: 200 uM; treatment time: 3 h
# OTUD6B = target: T1, OTUD6B (UniProt Q8N6M0)
# T1 sequence (whole entry): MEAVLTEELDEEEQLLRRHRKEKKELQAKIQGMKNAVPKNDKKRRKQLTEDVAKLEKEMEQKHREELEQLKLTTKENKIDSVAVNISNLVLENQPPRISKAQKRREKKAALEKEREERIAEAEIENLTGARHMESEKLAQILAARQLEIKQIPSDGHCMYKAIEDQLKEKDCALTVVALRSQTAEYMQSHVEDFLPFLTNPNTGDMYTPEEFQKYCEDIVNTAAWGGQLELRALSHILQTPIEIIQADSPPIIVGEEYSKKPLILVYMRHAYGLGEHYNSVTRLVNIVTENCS
# Method in brief: (§1)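 Using Biotin-Ahx-Ub-VS at 0.5 µM final for 1 h, DUBs were labelled in HEK293T lysate (495 µg per sample) that had first been treated in triplicate with fragment at 200 µM or vehicle for 3 h. NeutrAvidin enrichment, LysC and trypsin digestion and diaPASEF LC-MS/MS followed. Spectronaut label-free quantities were global-median-normalised. Values are average log2 fragment/vehicle ratios by unpaired t-test, using proteins with ≥2 unique peptides.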
# OTUD7B = target: T2, OTUD7B (UniProt Q6GQQ9)
# T2 sequence (whole entry): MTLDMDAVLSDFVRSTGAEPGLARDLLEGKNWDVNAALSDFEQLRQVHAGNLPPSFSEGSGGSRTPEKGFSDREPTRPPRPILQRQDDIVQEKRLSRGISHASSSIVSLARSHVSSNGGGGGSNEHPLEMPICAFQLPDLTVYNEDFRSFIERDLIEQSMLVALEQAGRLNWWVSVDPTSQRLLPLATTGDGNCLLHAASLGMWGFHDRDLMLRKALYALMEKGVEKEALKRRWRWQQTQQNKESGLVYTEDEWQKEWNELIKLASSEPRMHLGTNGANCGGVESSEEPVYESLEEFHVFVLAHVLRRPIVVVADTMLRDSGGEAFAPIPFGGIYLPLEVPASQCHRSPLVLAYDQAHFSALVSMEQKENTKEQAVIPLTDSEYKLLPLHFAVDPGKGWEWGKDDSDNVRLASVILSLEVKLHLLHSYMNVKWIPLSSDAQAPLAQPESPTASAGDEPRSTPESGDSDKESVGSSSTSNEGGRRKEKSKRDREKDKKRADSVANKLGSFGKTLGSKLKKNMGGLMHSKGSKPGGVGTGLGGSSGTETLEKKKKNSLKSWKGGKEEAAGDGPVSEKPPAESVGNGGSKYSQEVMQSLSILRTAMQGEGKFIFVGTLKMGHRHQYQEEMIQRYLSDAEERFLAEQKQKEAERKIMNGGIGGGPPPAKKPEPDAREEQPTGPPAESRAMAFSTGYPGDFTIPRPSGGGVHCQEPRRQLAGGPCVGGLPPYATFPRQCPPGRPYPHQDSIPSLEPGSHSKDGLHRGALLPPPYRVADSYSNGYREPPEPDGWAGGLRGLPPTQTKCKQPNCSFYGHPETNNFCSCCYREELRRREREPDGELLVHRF
# Method in brief: as §1
# PRPF8 = PRPF8 (UniProt Q6P2Q9)
# Method in brief: as §1
# PSMD7 = target: T3, PSMD7 (UniProt P51665)
# T3 sequence (whole entry): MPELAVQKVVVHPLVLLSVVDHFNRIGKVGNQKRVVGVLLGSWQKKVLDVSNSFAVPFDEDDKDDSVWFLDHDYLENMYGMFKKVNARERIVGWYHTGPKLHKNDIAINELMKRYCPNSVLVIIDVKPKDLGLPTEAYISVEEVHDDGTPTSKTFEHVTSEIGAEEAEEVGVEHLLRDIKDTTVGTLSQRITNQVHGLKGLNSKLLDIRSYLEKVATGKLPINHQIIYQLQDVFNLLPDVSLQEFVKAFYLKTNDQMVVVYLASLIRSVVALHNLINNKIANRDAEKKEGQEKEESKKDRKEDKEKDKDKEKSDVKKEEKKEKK
# Method in brief: as §1
# UCHL1 = UCHL1 (UniProt P09936)
# Sequence of UCHL1 (P09936 whole entry, looked up): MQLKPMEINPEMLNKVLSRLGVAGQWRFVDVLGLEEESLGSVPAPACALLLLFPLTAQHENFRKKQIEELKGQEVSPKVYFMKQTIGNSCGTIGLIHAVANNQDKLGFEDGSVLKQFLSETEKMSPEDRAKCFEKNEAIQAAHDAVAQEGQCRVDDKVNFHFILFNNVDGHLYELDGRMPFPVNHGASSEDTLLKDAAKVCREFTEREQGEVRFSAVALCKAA
# Method in brief: as §1
# UCHL3 = target: T4, UCHL3 (UniProt P15374)
# T4 sequence (whole entry): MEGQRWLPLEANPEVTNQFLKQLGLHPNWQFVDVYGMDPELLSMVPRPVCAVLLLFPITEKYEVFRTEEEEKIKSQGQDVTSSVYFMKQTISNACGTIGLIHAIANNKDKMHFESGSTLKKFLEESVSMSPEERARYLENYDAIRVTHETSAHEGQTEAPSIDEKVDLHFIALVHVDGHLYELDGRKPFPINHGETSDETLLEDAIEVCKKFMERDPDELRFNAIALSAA
# Method in brief: as §1
# UCHL5 = target: T5, UCHL5 (UniProt Q9Y5K5)
# T5 sequence (whole entry): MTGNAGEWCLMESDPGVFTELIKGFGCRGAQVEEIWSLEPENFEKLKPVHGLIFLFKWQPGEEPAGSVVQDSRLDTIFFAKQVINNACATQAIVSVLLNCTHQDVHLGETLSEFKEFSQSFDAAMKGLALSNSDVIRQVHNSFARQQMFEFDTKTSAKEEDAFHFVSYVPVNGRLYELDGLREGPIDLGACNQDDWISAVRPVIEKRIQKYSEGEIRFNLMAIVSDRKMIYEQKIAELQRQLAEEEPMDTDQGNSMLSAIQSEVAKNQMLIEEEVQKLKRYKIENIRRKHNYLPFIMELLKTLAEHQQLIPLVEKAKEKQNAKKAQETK
# Method in brief: as §1
# USP10 = USP10 (UniProt Q14694)
# Sequence of USP10 (Q14694 whole entry): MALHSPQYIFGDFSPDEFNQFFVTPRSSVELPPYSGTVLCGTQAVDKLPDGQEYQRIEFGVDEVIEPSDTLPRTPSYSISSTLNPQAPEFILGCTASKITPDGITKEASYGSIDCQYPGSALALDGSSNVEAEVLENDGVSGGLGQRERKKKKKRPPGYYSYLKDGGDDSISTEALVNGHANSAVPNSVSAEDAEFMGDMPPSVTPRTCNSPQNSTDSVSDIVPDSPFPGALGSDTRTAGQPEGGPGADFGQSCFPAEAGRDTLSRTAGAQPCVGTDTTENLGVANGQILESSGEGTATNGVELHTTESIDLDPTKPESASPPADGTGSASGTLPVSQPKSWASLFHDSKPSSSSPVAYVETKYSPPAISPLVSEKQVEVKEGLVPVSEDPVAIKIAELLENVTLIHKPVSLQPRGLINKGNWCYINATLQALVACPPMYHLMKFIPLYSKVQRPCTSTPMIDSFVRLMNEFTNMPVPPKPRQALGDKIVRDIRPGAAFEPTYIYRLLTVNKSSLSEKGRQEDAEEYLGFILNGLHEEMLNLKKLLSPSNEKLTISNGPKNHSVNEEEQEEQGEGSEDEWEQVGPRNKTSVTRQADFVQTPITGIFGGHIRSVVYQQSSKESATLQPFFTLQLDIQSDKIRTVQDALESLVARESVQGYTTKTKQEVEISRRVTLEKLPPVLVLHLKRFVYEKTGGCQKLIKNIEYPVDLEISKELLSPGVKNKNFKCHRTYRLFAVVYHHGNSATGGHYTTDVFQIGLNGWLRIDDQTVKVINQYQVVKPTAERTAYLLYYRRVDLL
# Method in brief: as §1
# USP15 = target: T6, USP15 (UniProt Q9Y4E8)
# T6 sequence (whole entry): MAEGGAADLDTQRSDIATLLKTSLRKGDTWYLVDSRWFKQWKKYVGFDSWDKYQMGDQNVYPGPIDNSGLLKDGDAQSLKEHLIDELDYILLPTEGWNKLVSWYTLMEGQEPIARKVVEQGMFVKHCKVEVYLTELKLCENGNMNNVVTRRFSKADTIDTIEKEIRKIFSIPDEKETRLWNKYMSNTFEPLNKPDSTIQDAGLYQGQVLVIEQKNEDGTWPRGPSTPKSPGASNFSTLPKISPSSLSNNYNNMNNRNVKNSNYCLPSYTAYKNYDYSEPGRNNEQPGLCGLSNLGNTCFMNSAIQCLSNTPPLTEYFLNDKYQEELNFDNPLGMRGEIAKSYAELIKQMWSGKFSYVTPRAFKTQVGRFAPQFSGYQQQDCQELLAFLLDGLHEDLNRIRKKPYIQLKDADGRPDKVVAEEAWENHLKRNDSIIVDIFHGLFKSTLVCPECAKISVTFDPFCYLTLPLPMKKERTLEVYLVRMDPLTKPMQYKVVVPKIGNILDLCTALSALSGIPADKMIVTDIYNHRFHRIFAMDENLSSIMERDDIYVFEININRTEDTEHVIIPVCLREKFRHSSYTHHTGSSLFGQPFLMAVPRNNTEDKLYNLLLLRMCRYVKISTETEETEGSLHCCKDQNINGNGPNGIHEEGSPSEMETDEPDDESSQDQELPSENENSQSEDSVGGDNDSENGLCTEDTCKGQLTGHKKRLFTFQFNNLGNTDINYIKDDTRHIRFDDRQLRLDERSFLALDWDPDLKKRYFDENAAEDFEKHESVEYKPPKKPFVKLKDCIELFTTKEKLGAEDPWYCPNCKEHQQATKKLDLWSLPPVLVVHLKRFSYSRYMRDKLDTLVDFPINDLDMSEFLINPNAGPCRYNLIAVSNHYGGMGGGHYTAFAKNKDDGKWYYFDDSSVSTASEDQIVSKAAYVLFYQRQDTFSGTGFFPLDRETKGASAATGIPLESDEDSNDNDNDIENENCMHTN
# Method in brief: as §1
# USP16 = USP16 (UniProt Q9Y5T5)
# Sequence of USP16 (Q9Y5T5 whole entry, looked up): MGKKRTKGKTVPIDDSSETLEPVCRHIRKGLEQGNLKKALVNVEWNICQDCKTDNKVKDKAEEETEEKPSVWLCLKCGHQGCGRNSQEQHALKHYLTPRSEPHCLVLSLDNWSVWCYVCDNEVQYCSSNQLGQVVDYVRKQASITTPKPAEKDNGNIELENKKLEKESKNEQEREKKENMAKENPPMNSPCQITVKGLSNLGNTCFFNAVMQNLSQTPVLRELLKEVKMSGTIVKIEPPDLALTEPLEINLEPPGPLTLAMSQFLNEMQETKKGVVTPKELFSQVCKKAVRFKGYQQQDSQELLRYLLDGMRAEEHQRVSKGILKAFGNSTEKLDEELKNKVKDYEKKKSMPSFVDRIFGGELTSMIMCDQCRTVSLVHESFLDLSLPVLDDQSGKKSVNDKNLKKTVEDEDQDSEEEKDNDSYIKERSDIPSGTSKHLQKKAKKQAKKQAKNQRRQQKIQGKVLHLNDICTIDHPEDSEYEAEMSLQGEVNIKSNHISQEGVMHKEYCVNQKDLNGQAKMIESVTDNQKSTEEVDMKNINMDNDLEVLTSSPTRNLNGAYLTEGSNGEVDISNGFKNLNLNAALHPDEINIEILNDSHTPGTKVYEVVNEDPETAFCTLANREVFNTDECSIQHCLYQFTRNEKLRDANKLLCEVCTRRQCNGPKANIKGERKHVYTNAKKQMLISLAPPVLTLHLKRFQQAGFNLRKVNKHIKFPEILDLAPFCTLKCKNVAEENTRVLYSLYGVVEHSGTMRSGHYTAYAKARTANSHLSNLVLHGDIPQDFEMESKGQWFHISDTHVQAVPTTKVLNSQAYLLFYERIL
# Method in brief: as §1
smiles,measurement,setting,value
CC(NC(=O)CCl)c1cccc2ccccc12 (stereo not given),log2 ratio of Biotin-Ahx-Ub-VS probe labelling,OTUD6B,-0.00256
same,log2 ratio of Biotin-Ahx-Ub-VS probe labelling,OTUD7B,-1.46 (active)
same,log2 ratio of Biotin-Ahx-Ub-VS probe labelling,PRPF8,-0.109
same,log2 ratio of Biotin-Ahx-Ub-VS probe labelling,PSMD7,0.0463
same,log2 ratio of Biotin-Ahx-Ub-VS probe labelling,UCHL1,-1.35 (active)
same,log2 ratio of Biotin-Ahx-Ub-VS probe labelling,UCHL3,-1.96 (active)
same,log2 ratio of Biotin-Ahx-Ub-VS probe labelling,UCHL5,-0.585
same,log2 ratio of Biotin-Ahx-Ub-VS probe labelling,USP10,-0.00367
same,log2 ratio of Biotin-Ahx-Ub-VS probe labelling,USP15,-0.21
same,log2 ratio of Biotin-Ahx-Ub-VS probe labelling,USP16,0.303

# From the supplement of paper PMC11732987, “Enantioselective OTUD7B fragment discovery through chemoproteomics screening and high-throughput optimisation” (Communications Chemistry, 2025)
